# How the values were obtained:
# Assay in all cases: DAPPL (digital affinity profiling via proximity ligation, sequencing); 10 mM Tris-HCl pH 7.5, 50 mM NaCl, 1 mM DTT, 4% glycerol, room temperature, 30 min; GST-TFs on glutathione beads, 16-mer random dsDNA library, 0.1% formaldehyde crosslink after washing; high values mean tight binding
# [1] = target: T1, FEV (Homo sapiens, UniProt Q99581 1-238); conditions: protein: recombinant; tags: N-terminal GST; dsDNA, one strand shown
# T1 sequence: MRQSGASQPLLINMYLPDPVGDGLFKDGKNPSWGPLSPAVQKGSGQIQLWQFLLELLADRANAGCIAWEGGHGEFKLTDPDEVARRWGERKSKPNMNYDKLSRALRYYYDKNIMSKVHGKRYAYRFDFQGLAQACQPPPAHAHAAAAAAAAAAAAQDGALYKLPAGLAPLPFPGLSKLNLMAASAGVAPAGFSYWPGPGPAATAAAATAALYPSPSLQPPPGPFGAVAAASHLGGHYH
# How it was run: (§1)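 Each value of binding signal is a hexamer's read frequency for a factor divided by the same hexamer's frequency in the tag-only sample. Barcoded, bead-captured GST fusions of human transcription factors made in yeast were pooled with that sample and incubated with 200 nmole of a random double-stranded 16-mer DNA library in Tris/NaCl/DTT/glycerol buffer at room temperature for 30 min. Washing, 0.1% formaldehyde crosslinking, proximity ligation, PCR and Illumina NextSeq500 sequencing followed.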
# [2] = target: ETV5 (Homo sapiens, UniProt P41161 1-510); conditions: protein: recombinant; tags: N-terminal GST; dsDNA, one strand shown
# ETV5, sequence (P41161 whole entry): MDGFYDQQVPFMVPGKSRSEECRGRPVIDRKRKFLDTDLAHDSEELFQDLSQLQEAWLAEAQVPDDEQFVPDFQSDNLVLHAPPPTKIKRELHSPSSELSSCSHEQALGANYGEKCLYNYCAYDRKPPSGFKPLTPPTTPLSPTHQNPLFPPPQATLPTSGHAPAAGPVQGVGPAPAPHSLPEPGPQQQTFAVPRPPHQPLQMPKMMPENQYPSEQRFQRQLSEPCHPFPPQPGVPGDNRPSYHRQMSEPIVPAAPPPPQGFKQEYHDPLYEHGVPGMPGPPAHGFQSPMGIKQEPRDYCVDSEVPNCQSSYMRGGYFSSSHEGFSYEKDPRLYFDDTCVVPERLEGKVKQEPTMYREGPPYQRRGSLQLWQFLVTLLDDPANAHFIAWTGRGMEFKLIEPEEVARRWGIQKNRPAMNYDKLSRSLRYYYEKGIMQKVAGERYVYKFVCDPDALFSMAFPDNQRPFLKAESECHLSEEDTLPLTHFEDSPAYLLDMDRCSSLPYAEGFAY
# How it was run: as §1
# [3] = target: HSF1 (Homo sapiens, UniProt Q00613 1-529); conditions: protein: recombinant; tags: N-terminal GST; chain copies: 3; dsDNA, one strand shown
# HSF1, sequence (Q00613 whole entry): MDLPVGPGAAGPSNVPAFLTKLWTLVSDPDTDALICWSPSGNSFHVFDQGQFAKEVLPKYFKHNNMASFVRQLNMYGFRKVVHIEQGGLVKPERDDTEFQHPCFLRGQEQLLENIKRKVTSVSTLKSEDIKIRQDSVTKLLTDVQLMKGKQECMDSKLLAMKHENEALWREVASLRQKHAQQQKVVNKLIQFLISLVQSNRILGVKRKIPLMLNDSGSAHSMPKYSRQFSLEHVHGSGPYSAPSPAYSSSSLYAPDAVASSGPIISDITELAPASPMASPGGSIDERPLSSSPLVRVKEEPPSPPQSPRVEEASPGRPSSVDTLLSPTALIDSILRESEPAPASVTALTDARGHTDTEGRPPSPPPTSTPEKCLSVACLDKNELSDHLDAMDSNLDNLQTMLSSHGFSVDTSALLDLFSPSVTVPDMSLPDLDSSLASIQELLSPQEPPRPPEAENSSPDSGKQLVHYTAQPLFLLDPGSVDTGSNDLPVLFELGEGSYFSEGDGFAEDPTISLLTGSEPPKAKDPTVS
# How it was run: as §1
# [4] = target: T2, SPIC (Homo sapiens, UniProt Q8N5J4 1-248); conditions: protein: recombinant; tags: N-terminal GST; dsDNA, one strand shown
# T2 sequence: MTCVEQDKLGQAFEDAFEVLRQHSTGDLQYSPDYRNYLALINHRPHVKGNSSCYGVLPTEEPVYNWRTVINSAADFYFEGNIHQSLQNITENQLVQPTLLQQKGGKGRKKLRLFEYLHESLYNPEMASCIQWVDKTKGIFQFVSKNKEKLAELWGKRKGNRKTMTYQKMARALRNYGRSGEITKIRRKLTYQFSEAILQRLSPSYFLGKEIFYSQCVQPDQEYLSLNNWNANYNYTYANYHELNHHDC
# How it was run: as §1
# [5] = target: ELF4 (Homo sapiens, UniProt Q99607 1-663); conditions: protein: recombinant; tags: N-terminal GST; dsDNA, one strand shown
# ELF4, sequence (Q99607 whole entry): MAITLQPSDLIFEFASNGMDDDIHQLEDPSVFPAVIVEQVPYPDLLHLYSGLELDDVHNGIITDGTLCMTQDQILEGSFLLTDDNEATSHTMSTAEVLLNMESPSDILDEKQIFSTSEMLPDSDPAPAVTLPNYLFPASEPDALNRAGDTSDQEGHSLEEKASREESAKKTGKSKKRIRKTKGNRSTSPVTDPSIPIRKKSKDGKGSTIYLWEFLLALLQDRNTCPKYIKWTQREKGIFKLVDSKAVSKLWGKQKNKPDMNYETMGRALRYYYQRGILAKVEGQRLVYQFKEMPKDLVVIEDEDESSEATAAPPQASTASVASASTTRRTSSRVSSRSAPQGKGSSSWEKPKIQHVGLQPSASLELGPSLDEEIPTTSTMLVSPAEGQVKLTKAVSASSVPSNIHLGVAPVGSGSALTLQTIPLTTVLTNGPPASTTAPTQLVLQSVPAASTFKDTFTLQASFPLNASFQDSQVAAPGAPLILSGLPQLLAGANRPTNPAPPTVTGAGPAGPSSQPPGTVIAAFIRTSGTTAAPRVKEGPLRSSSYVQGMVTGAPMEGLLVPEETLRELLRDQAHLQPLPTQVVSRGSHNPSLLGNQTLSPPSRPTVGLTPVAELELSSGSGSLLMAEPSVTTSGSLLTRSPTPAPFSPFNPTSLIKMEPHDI
# How it was run: as §1
# [6] = target: T3, ELK4 (Homo sapiens, UniProt P28324-2 1-405); conditions: protein: recombinant; tags: N-terminal GST; dsDNA, one strand shown
# T3 sequence: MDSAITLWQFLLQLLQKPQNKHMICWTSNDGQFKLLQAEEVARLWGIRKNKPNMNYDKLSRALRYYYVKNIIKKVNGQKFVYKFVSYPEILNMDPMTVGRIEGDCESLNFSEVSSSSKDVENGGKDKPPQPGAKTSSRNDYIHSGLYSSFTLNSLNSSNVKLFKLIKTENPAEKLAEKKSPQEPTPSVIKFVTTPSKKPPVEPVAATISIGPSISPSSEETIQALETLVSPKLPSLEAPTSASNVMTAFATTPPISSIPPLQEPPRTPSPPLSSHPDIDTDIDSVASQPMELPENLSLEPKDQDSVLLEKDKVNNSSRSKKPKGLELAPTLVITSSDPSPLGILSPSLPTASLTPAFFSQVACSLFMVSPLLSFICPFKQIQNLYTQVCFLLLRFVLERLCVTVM
# How it was run: as §1
# [7] = target: T4, ETV2 (Homo sapiens, UniProt O00321 1-342); conditions: protein: recombinant; tags: N-terminal GST; dsDNA, one strand shown
# T4 sequence: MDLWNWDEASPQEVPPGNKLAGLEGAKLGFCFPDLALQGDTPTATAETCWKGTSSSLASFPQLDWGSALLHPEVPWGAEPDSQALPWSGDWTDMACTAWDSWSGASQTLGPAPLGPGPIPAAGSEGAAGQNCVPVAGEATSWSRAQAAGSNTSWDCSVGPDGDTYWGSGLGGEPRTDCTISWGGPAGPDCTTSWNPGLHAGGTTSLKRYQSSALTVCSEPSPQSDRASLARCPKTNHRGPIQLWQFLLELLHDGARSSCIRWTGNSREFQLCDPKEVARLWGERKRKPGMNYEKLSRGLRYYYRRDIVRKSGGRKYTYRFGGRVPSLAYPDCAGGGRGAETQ
# How it was run: as §1
# [8] = target: T5, ELF3 (Homo sapiens, UniProt P78545 1-371); conditions: protein: recombinant; tags: N-terminal GST; dsDNA, one strand shown
# T5 sequence: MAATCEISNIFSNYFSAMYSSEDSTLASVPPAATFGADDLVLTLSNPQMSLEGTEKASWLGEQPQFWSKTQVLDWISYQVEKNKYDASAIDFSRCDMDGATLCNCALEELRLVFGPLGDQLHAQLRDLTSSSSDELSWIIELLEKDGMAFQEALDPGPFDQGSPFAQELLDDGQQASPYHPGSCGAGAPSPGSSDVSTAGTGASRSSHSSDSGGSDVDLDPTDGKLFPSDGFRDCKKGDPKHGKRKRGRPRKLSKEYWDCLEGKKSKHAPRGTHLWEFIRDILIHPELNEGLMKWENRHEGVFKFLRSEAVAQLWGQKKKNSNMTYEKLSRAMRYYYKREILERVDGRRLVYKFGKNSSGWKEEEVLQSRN
# How it was run: as §1
# [9] = target: CRX (Homo sapiens, UniProt O43186 1-299); conditions: protein: recombinant; tags: N-terminal GST; dsDNA, one strand shown
# CRX, sequence (O43186 whole entry): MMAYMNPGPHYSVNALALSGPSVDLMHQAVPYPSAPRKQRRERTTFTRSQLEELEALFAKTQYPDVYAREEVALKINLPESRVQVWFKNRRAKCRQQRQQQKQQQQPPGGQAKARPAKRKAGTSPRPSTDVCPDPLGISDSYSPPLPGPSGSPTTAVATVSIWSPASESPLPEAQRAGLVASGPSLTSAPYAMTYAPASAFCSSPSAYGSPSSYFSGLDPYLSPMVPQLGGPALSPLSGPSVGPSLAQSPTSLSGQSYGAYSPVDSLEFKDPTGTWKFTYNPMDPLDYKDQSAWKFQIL
# How it was run: as §1
# [10] = target: ETV1 (Homo sapiens, UniProt P50549 1-477); conditions: protein: recombinant; tags: N-terminal GST; dsDNA, one strand shown
# ETV1, sequence (P50549 whole entry): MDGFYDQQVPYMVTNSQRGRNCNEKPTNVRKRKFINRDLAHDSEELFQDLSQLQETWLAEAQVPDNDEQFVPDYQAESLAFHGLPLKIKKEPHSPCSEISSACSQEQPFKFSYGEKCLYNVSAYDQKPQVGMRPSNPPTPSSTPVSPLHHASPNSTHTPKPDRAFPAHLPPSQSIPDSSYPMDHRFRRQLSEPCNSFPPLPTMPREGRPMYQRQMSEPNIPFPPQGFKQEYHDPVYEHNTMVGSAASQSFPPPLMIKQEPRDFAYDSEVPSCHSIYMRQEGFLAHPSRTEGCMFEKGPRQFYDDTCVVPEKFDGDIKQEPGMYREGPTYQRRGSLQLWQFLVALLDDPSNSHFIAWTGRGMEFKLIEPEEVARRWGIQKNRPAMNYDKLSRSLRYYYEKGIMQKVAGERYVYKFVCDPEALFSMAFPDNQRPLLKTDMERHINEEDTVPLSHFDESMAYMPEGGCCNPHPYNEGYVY
# How it was run: as §1
# [11] = target: T6, ERF (Homo sapiens, UniProt P50548 1-548); conditions: protein: recombinant; tags: N-terminal GST; dsDNA, one strand shown
# T6 sequence: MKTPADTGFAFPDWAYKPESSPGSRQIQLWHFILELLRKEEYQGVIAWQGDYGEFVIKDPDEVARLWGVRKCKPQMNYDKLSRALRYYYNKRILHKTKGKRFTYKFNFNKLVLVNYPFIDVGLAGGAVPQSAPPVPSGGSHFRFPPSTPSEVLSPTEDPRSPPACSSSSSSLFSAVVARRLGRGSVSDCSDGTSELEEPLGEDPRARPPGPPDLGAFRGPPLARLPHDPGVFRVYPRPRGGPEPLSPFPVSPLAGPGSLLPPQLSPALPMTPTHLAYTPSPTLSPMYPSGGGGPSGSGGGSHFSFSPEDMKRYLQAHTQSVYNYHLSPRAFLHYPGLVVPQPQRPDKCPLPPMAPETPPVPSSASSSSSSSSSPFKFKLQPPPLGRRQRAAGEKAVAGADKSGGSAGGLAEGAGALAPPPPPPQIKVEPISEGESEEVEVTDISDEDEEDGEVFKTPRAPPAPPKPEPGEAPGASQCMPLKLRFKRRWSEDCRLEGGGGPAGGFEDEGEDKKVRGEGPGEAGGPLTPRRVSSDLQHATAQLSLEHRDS
# How it was run: as §1
# [12] = target: T7, ETV3L (Homo sapiens, UniProt Q6ZN32 1-361); conditions: protein: recombinant; tags: N-terminal GST; dsDNA, one strand shown
# T7 sequence: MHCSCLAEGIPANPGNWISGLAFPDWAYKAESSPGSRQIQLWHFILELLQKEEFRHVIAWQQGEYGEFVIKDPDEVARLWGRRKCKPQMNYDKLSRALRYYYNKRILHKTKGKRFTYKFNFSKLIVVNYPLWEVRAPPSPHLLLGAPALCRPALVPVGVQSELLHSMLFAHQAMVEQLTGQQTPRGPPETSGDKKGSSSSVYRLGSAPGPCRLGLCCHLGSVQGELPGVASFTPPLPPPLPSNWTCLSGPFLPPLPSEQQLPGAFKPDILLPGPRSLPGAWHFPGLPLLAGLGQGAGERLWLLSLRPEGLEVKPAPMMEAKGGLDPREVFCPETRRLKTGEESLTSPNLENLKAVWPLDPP
# How it was run: as §1
# [13] = target: T8, ETS2 (Homo sapiens, UniProt P15036 1-469); conditions: protein: recombinant; tags: N-terminal GST; dsDNA, one strand shown
# T8 sequence: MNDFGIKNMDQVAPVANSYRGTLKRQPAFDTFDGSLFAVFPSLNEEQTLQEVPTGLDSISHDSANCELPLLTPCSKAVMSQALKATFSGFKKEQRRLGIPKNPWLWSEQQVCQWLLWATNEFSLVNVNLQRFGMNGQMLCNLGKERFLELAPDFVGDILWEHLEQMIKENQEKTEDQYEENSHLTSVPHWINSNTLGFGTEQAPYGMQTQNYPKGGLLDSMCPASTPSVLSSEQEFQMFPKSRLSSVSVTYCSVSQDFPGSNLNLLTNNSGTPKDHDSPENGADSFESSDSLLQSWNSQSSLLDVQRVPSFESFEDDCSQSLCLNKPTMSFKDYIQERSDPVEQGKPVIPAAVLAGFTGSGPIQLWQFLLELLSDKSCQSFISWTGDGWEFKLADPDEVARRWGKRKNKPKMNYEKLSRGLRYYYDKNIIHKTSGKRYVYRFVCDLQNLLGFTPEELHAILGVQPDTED
# How it was run: as §1
# [14] = target: T9, SPDEF (Homo sapiens, UniProt O95238 1-335); conditions: protein: recombinant; tags: N-terminal GST; dsDNA, one strand shown
# T9 sequence: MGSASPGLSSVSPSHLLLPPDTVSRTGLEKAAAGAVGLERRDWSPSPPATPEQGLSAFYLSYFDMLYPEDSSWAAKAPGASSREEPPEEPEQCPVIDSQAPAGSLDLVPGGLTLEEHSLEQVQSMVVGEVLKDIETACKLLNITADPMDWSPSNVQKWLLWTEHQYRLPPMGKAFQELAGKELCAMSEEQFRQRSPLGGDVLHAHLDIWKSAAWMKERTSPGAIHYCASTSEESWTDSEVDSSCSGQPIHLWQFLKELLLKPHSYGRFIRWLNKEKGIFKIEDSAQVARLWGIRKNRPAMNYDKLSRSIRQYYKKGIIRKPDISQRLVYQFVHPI
# How it was run: as §1
# [15] = target: T10, ETV7 (Homo sapiens, UniProt Q9Y603 1-341); conditions: protein: recombinant; tags: N-terminal GST; dsDNA, one strand shown
# T10 sequence: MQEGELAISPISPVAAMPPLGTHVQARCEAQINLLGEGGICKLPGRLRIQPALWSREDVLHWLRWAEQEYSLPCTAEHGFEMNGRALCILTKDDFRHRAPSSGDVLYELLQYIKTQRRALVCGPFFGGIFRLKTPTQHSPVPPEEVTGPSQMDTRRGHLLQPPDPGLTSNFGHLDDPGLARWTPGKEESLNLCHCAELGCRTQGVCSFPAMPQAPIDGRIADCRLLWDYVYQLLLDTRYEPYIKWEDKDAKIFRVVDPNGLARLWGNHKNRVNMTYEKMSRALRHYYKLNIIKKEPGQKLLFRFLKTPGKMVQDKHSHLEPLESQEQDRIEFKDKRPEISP
# How it was run: as §1
# [16] = target: T11, ELF5 (Homo sapiens, UniProt Q9UKW6-2 1-255); conditions: protein: recombinant; tags: N-terminal GST; dsDNA, one strand shown
# T11 sequence: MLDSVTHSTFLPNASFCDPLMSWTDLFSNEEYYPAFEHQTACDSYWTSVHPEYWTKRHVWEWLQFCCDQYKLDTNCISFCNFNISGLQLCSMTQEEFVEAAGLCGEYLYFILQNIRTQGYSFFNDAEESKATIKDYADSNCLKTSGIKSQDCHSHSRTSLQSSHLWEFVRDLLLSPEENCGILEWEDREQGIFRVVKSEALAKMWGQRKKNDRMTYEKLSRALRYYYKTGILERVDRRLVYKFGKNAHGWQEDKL
# How it was run: as §1
# [17] = target: T12, ETV3 (Homo sapiens, UniProt P41162-2 1-143); conditions: protein: recombinant; tags: N-terminal GST; dsDNA, one strand shown
# T12 sequence: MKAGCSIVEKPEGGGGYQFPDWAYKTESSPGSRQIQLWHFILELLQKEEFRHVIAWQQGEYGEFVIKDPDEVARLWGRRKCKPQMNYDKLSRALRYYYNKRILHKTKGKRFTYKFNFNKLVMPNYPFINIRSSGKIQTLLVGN
# How it was run: as §1
# [18] = target: ETV6 (Homo sapiens, UniProt P41212 1-452); conditions: protein: recombinant; tags: N-terminal GST; dsDNA, one strand shown
# ETV6, sequence (P41212 whole entry): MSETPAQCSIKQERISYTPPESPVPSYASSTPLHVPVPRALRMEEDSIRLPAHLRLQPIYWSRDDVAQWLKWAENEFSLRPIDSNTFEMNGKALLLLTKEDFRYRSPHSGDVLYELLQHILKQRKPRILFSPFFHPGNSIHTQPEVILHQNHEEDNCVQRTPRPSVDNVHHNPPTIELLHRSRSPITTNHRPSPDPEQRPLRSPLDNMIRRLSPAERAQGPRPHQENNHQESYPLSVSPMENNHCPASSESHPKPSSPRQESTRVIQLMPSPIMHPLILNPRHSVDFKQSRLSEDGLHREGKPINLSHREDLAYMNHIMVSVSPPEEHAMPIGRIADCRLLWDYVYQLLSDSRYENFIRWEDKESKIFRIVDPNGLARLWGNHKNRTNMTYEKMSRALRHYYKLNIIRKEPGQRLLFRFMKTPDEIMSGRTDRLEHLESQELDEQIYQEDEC
# How it was run: as §1
sequence,measurement,setting,value
CGATCT,binding signal,[1],"1.32 fold enrichment (6-mer frequency, TF over GST control)"
same,binding signal,[2],"1.36 fold enrichment (6-mer frequency, TF over GST control)"
same,binding signal,[3],"1.54 fold enrichment (6-mer frequency, TF over GST control)"
same,binding signal,[4],"1.46 fold enrichment (6-mer frequency, TF over GST control)"
same,binding signal,[5],"1.37 fold enrichment (6-mer frequency, TF over GST control)"
same,binding signal,[6],"1.38 fold enrichment (6-mer frequency, TF over GST control)"
same,binding signal,[7],"1.27 fold enrichment (6-mer frequency, TF over GST control)"
same,binding signal,[8],"1.41 fold enrichment (6-mer frequency, TF over GST control)"
same,binding signal,[9],"1.52 fold enrichment (6-mer frequency, TF over GST control)"
same,binding signal,[10],"1.24 fold enrichment (6-mer frequency, TF over GST control)"
same,binding signal,[11],"1.17 fold enrichment (6-mer frequency, TF over GST control)"
same,binding signal,[12],"1.32 fold enrichment (6-mer frequency, TF over GST control)"
same,binding signal,[13],"1.32 fold enrichment (6-mer frequency, TF over GST control)"
same,binding signal,[14],"1.25 fold enrichment (6-mer frequency, TF over GST control)"
same,binding signal,[15],"1.42 fold enrichment (6-mer frequency, TF over GST control)"
same,binding signal,[16],"1.27 fold enrichment (6-mer frequency, TF over GST control)"
same,binding signal,[17],"1.24 fold enrichment (6-mer frequency, TF over GST control)"
same,binding signal,[18],"1.2 fold enrichment (6-mer frequency, TF over GST control)"

# Source: PMC7862700, “An all-to-all approach to the identification of sequence-specific readers for epigenetic DNA modifications on cytosine”
